From PubChem BioAssay (NCI) come the findings set out here.

Compounds without any hit were thinned out: in the full panel of roughly 79,000, 15% have a hit. Unmarked numbers belong to inactive results. The source made the active and inactive calls. Cut-off read from the data, not from the text of the source: active = growth inhibition above about 70%; inactive = the rest.

Assay [1] in a line: NCI Yeast Anticancer Drug Screen. Data for the rad50 strain (AID 155).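 Note: 0% = growth of vehicle-only cultures of the same strain.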 The note with it: S. cerevisiae rad50 strain growth inhibition, hits give high values. The gist of the method:
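DNA repair mutant yeast, compound exposure, growth read-out; inhibition is taken relative to vehicle.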

Assay [2] in a line: NCI Yeast Anticancer Drug Screen. Data for the mec2-1 strain (AID 157). The note with it: S. cerevisiae mec2-1 strain, hits give high values. Summed up: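 mec2-1 yeast strain, carrying an alteration in DNA damage repair or cell cycle control, was exposed to compounds; growth inhibition was measured relative to vehicle-treated controls.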
Assay [3] in a line: NCI Yeast Anticancer Drug Screen. Data for the sgs1 mgt1 strain (AID 161).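 Note: 0% = growth of cultures given vehicle only.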 The note with it: S. cerevisiae sgs1 mgt1 strain, hits give high values. Summed up:
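Growth of a repair-deficient yeast mutant was monitored after compound treatment and expressed as inhibition relative to vehicle-treated cultures.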

Assay [4] can be described thus: NCI Yeast Anticancer Drug Screen. Data for the cln2 rad14 strain (AID 165).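 Note: 0% = growth equal to vehicle treated cultures.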 The following applies: S. cerevisiae cln2 rad14 strain, hits give high values. The gist of the method:
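Yeast carrying cln2 and rad14 alterations (cell cycle control and DNA damage repair) were exposed to compounds. Growth inhibition was measured against vehicle-treated controls.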

Assay [5] can be described thus: NCI Yeast Anticancer Drug Screen. Data for the bub3 strain (AID 167). The following applies: S. cerevisiae bub3 mutant strain, hits give high values. Summed up: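 In this screen, a yeast mutant lacking normal mitotic checkpoint function is challenged with compound. Relative growth versus vehicle gives the inhibition value.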
Assay [6] is described as follows: NCI Yeast Anticancer Drug Screen. Data for the mlh1 rad18 strain (AID 175). The following applies: S. cerevisiae mlh1 rad18 strain growth inhibition, hits give high values. The gist of the method:
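Growth inhibition of the yeast strain was measured after compound exposure and expressed relative to vehicle-treated controls. The strain carries defined defects in DNA damage repair.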

The mark [7] stands for this setting: at 5.0 µM (retest, dose inferred, filed as 0.5).
[8] abbreviates: at 50.0 µM (retest, dose inferred, filed as 5.0).

As for `CNc1cc(SC)nc(N)n1`, the growth inhibition in assay [1] (setting [7]) was 3%; in assay [1] (setting [8]), -7%; in assay [1] (at 50.0 µM) it was 89.7% (active); in assay [2] (setting [7]), -2%; in assay [2] (setting [8]), -3%; in assay [2] (at 50.0 µM) it was 94.3% (active). Besides, the growth inhibition in assay [3] (setting [7]) is 1%; in assay [3] (setting [8]), -9%; in assay [3] (at 50.0 µM), 92.8% (active); in assay [4] (setting [7]), -1%; in assay [4] (setting [8]) it was 0%; in assay [4] (at 50.0 µM), 91.8% (active). Further, the growth inhibition in assay [5] (setting [7]) was -1%; in assay [5] (setting [8]), -1%; in assay [5] (at 50.0 µM), 75.4% (active); in assay [6] (setting [7]), 0%; in assay [6] (setting [8]), -4%; in assay [6] (at 50.0 µM) it was 95% (active).

Consider `CC1COC(=O)O1` (stereo not drawn), for which the growth inhibition in assay [1] (setting [7]) is -31%; in assay [1] (setting [8]), -1%; in assay [1] (at 50.0 µM) it was -4.85%; in assay [2] (setting [7]), -3%; in assay [2] (setting [8]) it was -2%; in assay [2] (at 50.0 µM) it was -2.35%. The growth inhibition in assay [3] (setting [7]) was 6%; in assay [3] (setting [8]), 6%; in assay [3] (at 50.0 µM), 6%; in assay [4] (setting [7]), 6%; in assay [4] (setting [8]) it was 2%; in assay [4] (at 50.0 µM), 15.2%. Also, the growth inhibition was 3% in assay [5] (setting [7]); 4% in assay [5] (setting [8]); -2% in assay [5] (at 50.0 µM); 7% in assay [6] (setting [7]); 18% in assay [6] (setting [8]); 15.8% in assay [6] (at 50.0 µM).

For `COc1c(I)cc(I)c(O)c1I`, the growth inhibition in assay [1] (setting [7]) was 6%; in assay [1] (setting [8]), 39%; in assay [1] (at 50.0 µM), 94.4% (active); in assay [2] (setting [7]) it was 10%; in assay [2] (setting [8]) it was 80% (active); in assay [2] (at 50.0 µM), 93.8% (active). The growth inhibition is 7% in assay [3] (setting [7]); 64% in assay [3] (setting [8]); 91% (active) in assay [3] (at 50.0 µM); 10% in assay [4] (setting [7]); 36% in assay [4] (setting [8]); 88.1% (active) in assay [4] (at 50.0 µM). The values for the growth inhibition in assay [6] (setting [7]), in assay [6] (setting [8]) and in assay [6] (at 50.0 µM) were 9%, 77% (active) and 94.2% (active), respectively.

As for `COc1ccc(C2=CCC3C4CC=C5CC(O)CCC5(C)C4CCC23C)s1` (stereo not drawn), the growth inhibition was 0% in assay [1] (setting [7]); 13% in assay [1] (setting [8]); 59.7% in assay [1] (at 50.0 µM); -17% in assay [2] (setting [7]); 63% in assay [2] (setting [8]); 64.1% in assay [2] (at 50.0 µM). Further, the growth inhibition in assay [3] (setting [7]) was -23%; in assay [3] (setting [8]), 82% (active); in assay [3] (at 50.0 µM) it was 59.6%; in assay [5] (setting [7]) it was -1%; in assay [5] (setting [8]) it was 30%; in assay [5] (at 50.0 µM) it was 66%.

As for `CC(=O)Nc1ccc(/C=C2/NC(=S)N(/C=C3\C(=O)Oc4ccccc4C3=O)C2=O)cc1`, the growth inhibition in assay [1] (setting [7]) was -10%; in assay [1] (setting [8]), 50%; in assay [1] (at 50.0 µM), 70.7% (active); in assay [2] (setting [7]), -19%; in assay [2] (setting [8]) it was 60%; in assay [2] (at 50.0 µM), 76.5% (active). Further, the growth inhibition is -6% in assay [3] (setting [7]); 29% in assay [3] (setting [8]); 78.7% (active) in assay [3] (at 50.0 µM); -15% in assay [4] (setting [7]); 64% in assay [4] (setting [8]); 86% (active) in assay [4] (at 50.0 µM). Moreover, the growth inhibition in assay [5] (setting [7]) is -12%; in assay [5] (setting [8]), 36%; in assay [5] (at 50.0 µM) it was 67.2%; in assay [6] (setting [7]), -9%; in assay [6] (setting [8]), 44%; in assay [6] (at 50.0 µM), 76.2% (active).

As for `C/C(=N\Oc1ncc([N+](=O)[O-])c(O/N=C(\C)c2ccccc2)n1)c1ccccc1`, the growth inhibition in assay [1] (setting [7]) is 52%; in assay [1] (setting [8]), -24%; in assay [1] (at 50.0 µM) it was 43.2%; in assay [2] (setting [7]), 37%; in assay [2] (setting [8]) it was -11%; in assay [2] (at 50.0 µM), 66.8%. Moreover, the growth inhibition in assay [3] (setting [7]) was 53%; in assay [3] (setting [8]), -10%; in assay [3] (at 50.0 µM) it was 83% (active); in assay [4] (setting [7]) it was 28%; in assay [4] (setting [8]) it was -20%; in assay [4] (at 50.0 µM), 45.7%. In addition, the growth inhibition in assay [5] (setting [7]) was 48%; in assay [5] (setting [8]), -16%; in assay [5] (at 50.0 µM) it was 50.6%; in assay [6] (setting [7]), 54%; in assay [6] (setting [8]) it was -11%; in assay [6] (at 50.0 µM) it was 94.2% (active).

Consider `CCCCCCCCCCCCCCOCCS(=O)(=O)O`, for which the growth inhibition was 18% in assay [1] (setting [7]); 83% (active) in assay [1] (setting [8]); 70.8% (active) in assay [1] (at 50.0 µM); -9% in assay [2] (setting [7]); 69% in assay [2] (setting [8]); 52.4% in assay [2] (at 50.0 µM). The growth inhibition is 16% in assay [3] (setting [7]); 80% (active) in assay [3] (setting [8]); 78.8% (active) in assay [3] (at 50.0 µM); -12% in assay [4] (setting [7]); 61% in assay [4] (setting [8]); 38.4% in assay [4] (at 50.0 µM). For the same compound, the growth inhibition in assay [5] (setting [7]) is 6%; in assay [5] (setting [8]), 85% (active); in assay [5] (at 50.0 µM), 29.8%; in assay [6] (setting [7]), 7%; in assay [6] (setting [8]) it was 83% (active); in assay [6] (at 50.0 µM), 79.4% (active).

Take `COC(=O)/C=C1/OC(c2ccccc2)=C(Br)C1=O`: the growth inhibition is 17% in assay [1] (setting [7]); 17% in assay [1] (setting [8]); 89.3% (active) in assay [1] (at 50.0 µM); 11% in assay [2] (setting [7]); 11% in assay [2] (setting [8]); 91.3% (active) in assay [2] (at 50.0 µM). The growth inhibition in assay [3] (setting [7]) is 11%; in assay [3] (setting [8]), 11%; in assay [3] (at 50.0 µM) it was 86.5% (active); in assay [5] (setting [7]) it was -2%; in assay [5] (setting [8]) it was -2%; in assay [5] (at 50.0 µM), 88.5% (active). Moreover, the growth inhibition is 15% in assay [6] (setting [7]), 15% in assay [6] (setting [8]) and 85.3% (active) in assay [6] (at 50.0 µM).

Consider `Nc1ccccc1N=Cc1ccccc1O`, for which the growth inhibition is -12% in assay [1] (setting [7]); 54% in assay [1] (setting [8]); 66.2% in assay [1] (at 50.0 µM); -4% in assay [2] (setting [7]); 76% (active) in assay [2] (setting [8]); 41.2% in assay [2] (at 50.0 µM). The growth inhibition was -8% in assay [3] (setting [7]); 91% (active) in assay [3] (setting [8]); 0.4% in assay [3] (at 50.0 µM); -18% in assay [4] (setting [7]); 55% in assay [4] (setting [8]); 22.8% in assay [4] (at 50.0 µM). Besides, the growth inhibition in assay [5] (setting [7]) is -12%; in assay [5] (setting [8]) it was 63%; in assay [5] (at 50.0 µM), 5.85%; in assay [6] (setting [7]), 3%; in assay [6] (setting [8]) it was 80% (active); in assay [6] (at 50.0 µM), 69.3%.

`Fc1ccc2[nH]ccc2c1`: the growth inhibition in assay [1] (setting [7]) is 9%; in assay [1] (setting [8]), 41%; in assay [1] (at 50.0 µM), 55.5%; in assay [2] (setting [7]) it was -22%; in assay [2] (setting [8]) it was 13%; in assay [2] (at 50.0 µM), 28.8%. Also, the growth inhibition was 5% in assay [3] (setting [7]); 19% in assay [3] (setting [8]); 60.6% in assay [3] (at 50.0 µM); 9% in assay [4] (setting [7]); 47% in assay [4] (setting [8]); 34.4% in assay [4] (at 50.0 µM). In addition, the growth inhibition in assay [5] (setting [7]) is 2%; in assay [5] (setting [8]), 62%; in assay [5] (at 50.0 µM) it was 62.3%; in assay [6] (setting [7]), -19%; in assay [6] (setting [8]), 44%; in assay [6] (at 50.0 µM), 49.3%.
